High-throughput results as filed in PubChem.
RORg inh: qHTS for inhibitors of ROR gamma transcriptional activity; Nuclear receptor ROR-gamma (Mus musculus), P51450; Drosophila S2 Gal4-RORgamma UAS-luciferase reporter, 20 h; Potency, µM (series often up to 53.6 µM), usual class: inhibitors; 310,000 compounds, 5.4% hits; AID 2551, 2010; also: nearly all actives have a fitted effect of over 60% in size
Target sequence (P51450 whole entry, looked up, the tested form may be a part): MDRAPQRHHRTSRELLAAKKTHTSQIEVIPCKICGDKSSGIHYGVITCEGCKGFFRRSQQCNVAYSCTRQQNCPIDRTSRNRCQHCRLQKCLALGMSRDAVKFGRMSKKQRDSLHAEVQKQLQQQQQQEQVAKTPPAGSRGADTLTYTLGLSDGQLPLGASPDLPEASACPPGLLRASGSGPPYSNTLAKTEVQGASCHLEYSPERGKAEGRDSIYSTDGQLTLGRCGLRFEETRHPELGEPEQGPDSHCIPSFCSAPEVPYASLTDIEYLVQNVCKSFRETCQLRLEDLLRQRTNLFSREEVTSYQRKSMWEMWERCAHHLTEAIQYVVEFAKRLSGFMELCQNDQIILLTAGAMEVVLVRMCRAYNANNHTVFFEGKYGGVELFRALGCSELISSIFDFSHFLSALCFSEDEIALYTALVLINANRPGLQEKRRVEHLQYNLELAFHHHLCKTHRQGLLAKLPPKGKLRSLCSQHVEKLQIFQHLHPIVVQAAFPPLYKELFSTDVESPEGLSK
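Stably transfected Drosophila Schneider cells are the test system, with ROR gamma fused to Gal4 and luciferase under UAS control; luminescence is read after 20 hr of 700 uM copper sulfate induction at ambient temperature.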
MCF10A rereplic: A quantitative high throughput screen for small molecules that induce DNA re-replication in MCF 10a normal breast cells; MCF 10A DNA re-replication, Hoechst nuclear intensity, 48 h; Potency, µM (series often up to 46.1 µM), hits mostly activators; 350,000 compounds, 2.9% hits; AID 624296, 2012; also: nearly all actives have a fitted effect of over 50% in size
KB-3-1 tox: qHTS assay for MDR1-selective chemotherapeutics: Primary screen using the parental adenocarcinoma cell KB-3-1. KB-3-1 viability, CellTiter-Glo ATP luminescence, 72 h. Potency, µM (titrated, usually from 46.1 µM), usual class: cytotoxic. 400,000 compounds, 1.4% hits; also: nearly all actives have a fitted effect of over 60% in size
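Parental KB-3-1 adenocarcinoma cells in phenol-red-free DMEM with 10% FBS were pin-treated with compounds at several concentrations, incubated 72 h at 37 °C, and viability read by CellTiter-Glo luminescence; concentration-effect curves were fitted after normalization.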
KB-V1 MDR tox: qHTS assay for MDR1-selective chemotherapeutics: Primary screen using the drug-selected MDR subline cells KB-V1 | Potency, µM (top dose mostly 46.1 µM), usual class: cytotoxic | 400,000 compounds, 3.4% hits | KB-V1 MDR cells viability, CellTiter-Glo, 72 h; also: nearly all actives have a fitted effect of over 60% in size
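KB-V1, DMEM (no phenol red) + 10% FBS; cpd pin-transferred, titration series; 72 h, 37 degrees C; CellTiter-Glo, luminescence. Data normalized, curve-fit.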
SW480 rereplic: A quantitative high throughput screen for small molecules that induce DNA re-replication in SW480 colon adenocarcinoma cells | SW480 DNA re-replication, Hoechst DNA content imaging, 48 h | Potency, µM (series often up to 46.1 µM), actives largely listed as activators | 340,000 compounds, 1.8% hits | AID 624297, 2012; also: nearly all actives have a fitted effect of over 55% in size
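Compounds, transferred as 23 nL by pin tool, were incubated with cells for 48 hr; DNA content per nucleus was then quantified by Hoechst staining and fluorescence plate imaging.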
VP16 counter: VP16 counterscreen qHTS for inhibitors of ROR gamma transcriptional activity; 310,000 compounds, 3.5% hits; Potency, µM (highest dose often 53.6 µM), most hits filed as inhibitors; Drosophila S2 Gal4-VP16 UAS-luciferase, luminescence, 20 h;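 also: Gal4-VP16 expression switched on by copper sulfate through the metallothionein promoter; nearly all actives have a fitted effect of over 50% in size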
A number is an active result; i = inactive; ? = inconclusive; nt = no result given; ! = not active in a repeat; [ ] = another dose, or the depositor's remark. An excerpt weighted towards active compounds, which were near 10% of everything screened. Calls follow the shape of the dose curve; as a rule, active = well fitted curve in the direction sought with a large enough effect; inconclusive = small, poorly fitted or top-dose-only effect, or another doubt; inactive = no such curve, though single readings can be large; an effect the other way counts as inactive or inconclusive.

SMILES	RORg inh	MCF10A rereplic	KB-3-1 tox	KB-V1 MDR tox	SW480 rereplic	VP16 counter
COc1ccc(Nc2c3ccccc3nc3ccccc23)cc1	nt	i	6.5µM	?	23µM	nt
O=C(C1CCN(c2ncnc3c2nc2n3CCCCC2)CC1)N1CCN(c2ccccc2F)CC1	?	i	i	i	i	i
O=C(Nc1ccccc1N1CCN(C(=O)c2ccccc2)CC1)c1cc(Br)ccc1Cl	i	i[0.0737 µM]	?	23µM	?	i
CCOC(=O)C1C(=O)C=C(c2ccc(C)cc2)CC1c1ccc([N+](=O)[O-])cc1 (stereo not given)	i	i	i	7.3µM	i	i
CN(CC1COc2ccccc2O1)C(=S)NC1CCCCC1 (stereo not given)	12.6µM	i	i	i	i	?
Clc1ccc(CNc2ncccn2)cc1	i	i	i	?	i	i
CC(=O)N(Cc1ccc(F)cc1)Cc1nc2ccccc2c(=O)[nH]1	15.8µM	i	i	i	i	?
Oc1[nH]c2ccccc2c1N=NC(=S)NCC1CCCO1 (stereo not given)	i	i	i	11.6µM	i	i
Cc1cc(C(=O)NNC(=S)Nc2cccc(C(F)(F)F)c2)nn1C	16µM	i	i	i	i	11µM
CCOc1ccccc1-c1ccc(C(=O)O)s1	i	nt	nt	nt	nt	i
Cc1cc(C)cc(N2CC(c3nc(-c4ccccc4C)no3)CC2=O)c1 (stereo not given)	nt	nt	i	i	nt	nt
CCc1nnc(NC(=O)CSc2nnc3scc(-c4ccc(C)cc4)n23)s1	nt	i	i	i	i	nt
Cc1cc(C)cc(Nc2ncc3c(n2)CCCC3=O)c1	11µM	i	i	i	i	11µM
O=C(CN1C(=O)/C(=C\c2cccc(Cl)c2)Sc2ccccc21)NCCCN1CCOCC1	i	20.6µM	i	i	?	i
N#CC1=C(N)C2=CCCC[C@H]2[C@H](c2cccc(F)c2)C1(C#N)C#N	?	21µM	i	i	i	?
Cc1cccc(OCCSc2nncn2C)c1	i	i	i	i	i	i
Cc1ccc(-c2nnc3ccccc3c2C(=O)Nc2cccc(Cl)c2)cc1	nt	nt	i	i	nt	nt
O=[N+]([O-])c1ccc(N2CCNCC2)cc1Sc1nc2ccccc2[nH]1	i	i	?	i	16.4µM	i
O=C(/C=C/C(=O)N1CCc2ccccc2C1)N1CCc2ccccc2C1	?	i	i	i	i	20µM
COc1ccc(CCOC(=O)c2ccc(NC(=O)CC#N)cc2)cc1	i	?	i	i	i	i
O=C1NC(=O)C2(CCc3ccccc32)N1 (stereo not given)	i	i	i	i	i	i
COc1ccc(-c2noc(CSc3nc(N)cc(=O)[nH]3)n2)cc1	i	?	21µM!	?	i	?
CCOC(=O)N1CCN(C2=C(NS(=O)(=O)c3ccc(NC(C)=O)cc3)C(=O)c3ccccc3C2=O)CC1	i	?	i	i	?	i
CC1=C(O)C(=O)C(C2=C(O)C(=O)C(C)=C(O)C2=O)=C(O)C1=O	nt	i	?	?	i	nt
CCOC(=O)c1cnc(Nc2ccc(OCC)cc2)nc1C	i	?	i	i	i	i
SMILES	RORg inh	MCF10A rereplic	KB-3-1 tox	KB-V1 MDR tox	SW480 rereplic	VP16 counter
CCc1nnc(NC(=O)CSc2nccn2-c2cc(C)cc(C)c2)s1	18µM	?	18µM	i	?	?
Cc1nn(C2CCS(=O)(=O)C2)c2nc(C3CC3)cc(C(=O)Nc3ccc(C(N)=O)cc3)c12 (stereo not given)	nt	i	i	i	i	nt
CCN(CC)S(=O)(=O)c1ccc(N2CCN(c3ccccc3OC)CC2)c(N)c1	?	i	i	i	i	22µM
Fc1ccc(Nc2ncnc3c2nc2n3CCCCC2)c(F)c1	nt	nt	i	?	nt	nt
Cc1nn(C)c2nc(NNC(=O)Nc3cc(Cl)nc(Cl)c3)cc(C(C)C)c12	i	nt	nt	nt	nt	16µM
COc1cc(C(=O)NC2CCCc3ccccc32)cc(OC)c1C (stereo not given)	?	i	i	i	i	?
CC(=O)Nc1cccc(-c2csc(Nc3cc(C)ccn3)n2)c1	i	i	i	23µM	i	i
COc1ccc(N(C(=O)c2ccccc2C)S(=O)(=O)c2cccs2)cc1	i	1.2µM	0.82µM	1.3µM	2.6µM	i
Cc1nc2nc(SCC(=O)c3ccc([N+](=O)[O-])cc3)[nH]c2cc1Br	2.5µM	?	i	i	?	?
O=c1c2ccccc2[nH]c(=S)n1CCN1CCCCC1	i	i	i	i	i	i
CN(C)c1ccc(/C=C\C=C/c2ccnc3ccccc23)cc1	nt	nt	0.92µM	i	nt	nt
COc1c2c(cc3c1C(NC(N)=O)[N+](C)(C)CC3)OCO2 (stereo not given)	i	nt	nt	nt	nt	i
CCCc1nc2ccccc2c(C(=O)OCC(=O)NCc2ccc3c(c2)OCO3)c1CC	?	18µM	?	i	i	i
O=C(/C=C/c1ccccc1)OC1CC(O)C2(O)C=CO[C@@H](OC3OC(CO)C(O)C(O)C3O)C12 (stereo not given in full)	i	nt	nt	nt	nt	i
O=C(CSc1cccc2cccnc12)N/N=C/c1ccc(F)cc1	i	i	i	?	i	i
O=C(N/N=C/c1sc(N2CCOCC2)nc1-c1ccccc1)c1ccccc1Cl	i	i	i	i	i	i
Cc1cc(C(=O)CN2C(=O)C(=O)N(CCC3=CCCCC3)C2=O)c(C)n1C	nt	i	i	23.1µM	i	nt
O=C(N/N=C/c1ccc([N+](=O)[O-])o1)c1cc(-c2ccc(-c3ccccc3)cc2)nc2ccccc12	0.708µM	0.92µM	?	i	1.3µM	1.12µM
CC(C)Nc1ncnc2c1ncn2[C@H]1CN(C2CCCC2)C[C@@H](CO)O1	nt	nt	i	i	nt	nt
COc1ccc(O)c(C(=O)CC(=O)c2cccnc2)c1	nt	i	i	i	i	nt
CCOC(=O)COc1cc(C)c(Cl)cc1C(=O)c1ccn2nc(-c3ccc(OC)cc3)cc2n1	nt	nt	i	i	nt	nt
CC(C)(C)OC(=O)[C@H](Cc1ccccc1)NC(=O)c1[nH]cnc1C(=O)N[C@@H](Cc1ccccc1)C(=O)OCc1ccccc1	7.1µM	i	?	?	i[9.22 µM]	?
Cc1ccc2nc(-c3ccccn3)c(Nc3ccccc3C)n2c1	14.1µM	?	?	0.731µM	3.66µM	i[10 µM]
Cc1ccc(-n2c(-c3ccc(Cl)cc3)c[n+]3c2CCC3)cc1	i	i	4.6µM	i	i	i
COC(=O)C1=C(C)N(Cc2ccccc2)[C@]23O[C@](C(=O)OC)(C(=O)N2C1c1ccccc1)C(C(=O)OC)C3C(=O)OC (stereo not given in full)	i[10 µM]	nt	nt	nt	nt	i[10 µM]
CC/C(=N\Nc1ccc([N+](=O)[O-])cc1)c1ccccc1	i	16.4µM	i	i	?	i
CCN1CCN(C(=O)c2ccc3c(=O)n(CCC4=CCCCC4)c(=O)[nH]c3c2)CC1	?	i	i	?	i	i
